Bioassay records as filed in PubChem.
A selection: hits, their analogues and other compounds. The true share with any hit is near 2.4%.
D2 antagonist: antagonizes the human D2 dopamine receptor; HEK293 TREx D2 cells, calcium flux, dopamine EC80; inhibition, % at 10 µM; 340,000 compounds, 2% hits; in the data active means inhibition above about 30%; inactive means below that, where a call was filed; further: 0% is about no effect
Target sequence (P14416 whole entry, looked up): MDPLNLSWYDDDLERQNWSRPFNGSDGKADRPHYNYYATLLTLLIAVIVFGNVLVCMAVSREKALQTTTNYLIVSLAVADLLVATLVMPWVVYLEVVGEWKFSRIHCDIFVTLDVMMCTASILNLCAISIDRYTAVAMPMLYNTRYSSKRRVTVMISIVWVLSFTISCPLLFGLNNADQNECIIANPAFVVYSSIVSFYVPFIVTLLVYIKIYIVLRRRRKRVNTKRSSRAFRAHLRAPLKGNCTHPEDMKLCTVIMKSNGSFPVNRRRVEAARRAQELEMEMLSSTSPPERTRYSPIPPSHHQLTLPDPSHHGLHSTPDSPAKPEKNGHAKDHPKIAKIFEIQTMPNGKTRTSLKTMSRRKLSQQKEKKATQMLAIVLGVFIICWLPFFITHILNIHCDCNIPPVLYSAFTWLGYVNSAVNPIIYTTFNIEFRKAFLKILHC
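Cells plated overnight at 30 C with tetracycline; no-wash calcium dye, 30–90 min RT; 10 s baseline; compound pinned; 180 s read; EC80 dopamine added; another 180 s read.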
D2 PAM-1: positive allosteric modulators of human D2 dopamine receptor; P14416; HEK293 T-REx D2, calcium flux, EC20 dopamine potentiation; potentiation, % at 10 µM; 340,000 compounds, 0.34% hits; AID 485347;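 active means potentiation over 3 SD above the plate norm, cut at about 30% in these data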; further: 0% is about no effect
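Cells plated with tetracycline inducer and held overnight at 30 C; calcium dye loaded 30–90 min at room temperature; baseline taken, compound added and read 180 s; EC20 dopamine then added and read 180 s.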
D2 ag-1: agonists of human D2 dopamine receptor (beta-arrestin). P14416. DiscoveRx PathHunter D2 beta-arrestin, luminescence, 90 min; 100% = 57 uM dopamine signal. activation, % (test concentration not listed). 360,000 compounds, 0.084% hits; in the data active means activation above about 40%
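Agonist mode: compounds alone added to overnight-plated D2 PathHunter cells for 90 min at 37 C, with 57 uM final dopamine (EC100) defining full response. Beta-arrestin recruitment detected by chemiluminescent reagent, read after 1 h at ambient temperature.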
D2 ag-2: activates the human D2 dopamine receptor. P14416. HEK293 T-REx D2 cells, calcium flux agonist mode. activation, % at 2 µM. 340,000 compounds, 0.53% hits. AID 485358;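 active means activation over 3 SD above normal in the single-dose calcium agonist read, cut at about 30% in these data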; further: 0% is about no effect
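Tetracycline-induced HEK293 T-REx cells with force-coupled D2 receptor, plated overnight at 30 C, loaded with no-wash calcium dye. After a 10 s baseline, compound was pin-added and calcium flux read kinetically for 180 s; calcium rises flagged agonists.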
D2 PAM-2: human D2 receptor positive allosteric modulation. P14416. 360,000 compounds, 0.23% hits. DiscoveRx D2 beta-arrestin cells, luminescence, 90 min; 100% = 57 uM dopamine signal. potentiation, % (concentration not given with the values). AID 624464; in the data active means potentiation above about 50%
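PathHunter D2 cells, attached overnight at 37 deg C, received compound in DMSO plus dopamine at EC20 (50 nM final) for 90 min at 37 deg C. Beta-arrestin recruitment was read as luminescence after 1 h with detection reagent at ambient temperature.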
* hit, by the source's call; ! = not active in a repeat.

How did Cc1nc2c(-c3ccc(Cl)cc3)c(C)[nH]n2c(=O)c1Cc1ccccc1 do in these assays?
D2 antagonist: 15; D2 PAM-1: -40; D2 ag-1: 2; D2 ag-2: 0; D2 PAM-2: -16

What do the screens show for `COc1cc2c(cc1OC)C(=O)C(Br)CC2` (stereo not given)?
D2 ag-1: 46*; D2 PAM-2: -6

What do the screens show for `Cc1ccc(CC(=O)Nc2ccc3c(c2)N(C)C(=O)c2ccccc2S3)cc1`?
D2 PAM-1: 18; D2 ag-2: 2

What do the screens show for `Cc1ccc(-n2c(CNc3ccc(F)cc3)nnc2SCC(=O)N2CCCC2)cc1`?
D2 antagonist: 30*; D2 PAM-1: 7; D2 ag-1: -3; D2 ag-2: 1; D2 PAM-2: -20

How did COc1ccccc1CNCC(=O)NCc1ccc(C)cc1 do in these assays?
D2 antagonist: 52*; D2 PAM-1: -26; D2 ag-1: -2; D2 ag-2: 0; D2 PAM-2: -27

Results for CCc1ccc(-n2nc(CO)c(C(=O)NCCc3ccccc3)n2)cc1 ?
D2 PAM-1: 1; D2 ag-2: -1

How did CCc1ccc(CNC(=O)c2ccc(-n3c(C)cc4c3CCC(C)C4)cc2)cc1 (stereo not given) do in these assays?
D2 PAM-1: 4; D2 ag-2: -2

How did COc1ccccc1N1CCN(CCN(C(=O)C2CCCCC2)c2ccccn2)CC1 do in these assays?
D2 antagonist: 70*; D2 PAM-1: -19; D2 ag-1: -3; D2 ag-2: 0; D2 PAM-2: -37

What do the screens show for `Cc1ccccc1-n1nc(CO)c(C(=O)NCc2cccs2)n1`?
D2 PAM-1: -8

What do the screens show for `O=C(Cc1ccccc1)Nc1ccc(Br)c(Cl)c1`?
D2 antagonist: -10; D2 PAM-1: 31*; D2 ag-1: 0; D2 ag-2: -2; D2 PAM-2: -14

What do the screens show for `COc1ccc(OC)c(N2C(=O)CC(Cc3ccc(Cl)cc3)C2=O)c1` (stereo not given)?
D2 antagonist: -22; D2 PAM-1: 29; D2 ag-1: -2; D2 ag-2: 1; D2 PAM-2: -13

How did Cc1cccc(N2CCN(C(=O)C3CCN(S(=O)(=O)c4c(C)noc4/C=C/c4ccccc4F)CC3)CC2C)c1 (stereo not given) do in these assays?
D2 PAM-1: 6; D2 ag-2: -1

What do the screens show for `Nc1ccn([C@H]2CC[C@@H](CO)O2)c(=O)n1`?
D2 antagonist: 37*!; D2 PAM-1: 5; D2 ag-1: -2; D2 ag-2: 0; D2 PAM-2: -3

What do the screens show for `CCOC(=O)c1c(-c2ccc(OC)cc2)cn2ccccc12`?
D2 antagonist: 62*; D2 PAM-1: -1; D2 ag-1: -3; D2 ag-2: -1; D2 PAM-2: -13

Results for CCOc1cc(/C=C2\SC(=S)N(C(C(=O)O)c3ccccc3)C2=O)ccc1O (stereo not given) ?
D2 antagonist: -8; D2 PAM-1: 12; D2 ag-1: -11; D2 ag-2: 0; D2 PAM-2: -20

What do the screens show for `CCCCCCCCC(=O)NCCOc1ccc(OC)cc1`?
D2 antagonist: 21; D2 PAM-1: -8; D2 ag-1: -5; D2 ag-2: 0; D2 PAM-2: -2

What do the screens show for `CCC(=O)Nc1ccc(CC)cc1-c1nc2ccccc2n(CC(=O)Nc2cccc(Cl)c2)c1=O`?
D2 PAM-1: -7

How did CC(=O)c1ccc(NC(=O)CN2CCN(CC(=O)Nc3ccc(C(C)=O)cc3)CC2)cc1 do in these assays?
D2 antagonist: 14; D2 PAM-1: -1; D2 ag-1: 3; D2 ag-2: 2; D2 PAM-2: 3

Results for O=C(CNC1CCN(Cc2ccccc2)CC1)Nc1ccc(S(=O)(=O)N2CCCCC2)cc1 ?
D2 antagonist: 37*; D2 PAM-1: -29; D2 ag-1: -3; D2 ag-2: 0; D2 PAM-2: -25

How did COCCn1c(CNC(=O)c2ccccc2C)nc2cccnc21 do in these assays?
D2 PAM-1: 4; D2 ag-2: 0

What do the screens show for `Cc1ccc(NC(=O)CN2C(=O)COc3ccc(S(=O)(=O)N4CCCCCC4)cc32)cc1Cl`?
D2 PAM-1: 1; D2 ag-2: -1

How did Nc1c(C(=O)c2ccc(Br)s2)oc2ccccc12 do in these assays?
D2 antagonist: 45*; D2 PAM-1: -9; D2 ag-1: -4; D2 ag-2: 0; D2 PAM-2: -6

How did COc1ccccc1-c1ccc(SCC(=O)NCCc2ccccc2)nn1 do in these assays?
D2 antagonist: 48*; D2 PAM-1: -2; D2 ag-1: -1; D2 ag-2: -2; D2 PAM-2: -7

Results for Cc1nc2nc(SCC(=O)NCCc3ccc(Cl)cc3)nn2c(C)c1Cc1ccccc1 ?
D2 PAM-1: -2; D2 ag-2: 0

What do the screens show for `CN1CCN(CCOCCOc2ccc(Br)cc2Cl)CC1`?
D2 antagonist: 31*; D2 PAM-1: -34; D2 ag-1: -4; D2 ag-2: -2; D2 PAM-2: -6

Results for C/C=C(\C)CN1CCc2cc(OC)c(OC)cc2C1 ?
D2 antagonist: -5; D2 PAM-1: 31*; D2 ag-1: 1; D2 ag-2: 0; D2 PAM-2: -15

Results for Cc1cc(SCC(=O)N/N=C/c2ccc(O)c(O)c2O)c(C)cc1Br ?
D2 antagonist: -14; D2 PAM-1: -2; D2 ag-1: inconclusive; D2 ag-2: -1; D2 PAM-2: 57*

Results for Cc1ccc(CN(Cc2ccco2)C(=O)c2ccc(OCC(C)C)cc2)cc1 ?
D2 PAM-1: 0

How did O=C(c1ccc(F)cc1)N(NC(=O)C(O)(c1ccccc1)c1ccccc1)c1ccccc1 do in these assays?
D2 antagonist: 40*; D2 PAM-1: -7; D2 ag-1: 4; D2 ag-2: 3; D2 PAM-2: 0

What do the screens show for `O=C(c1ccc(NC(=O)C2(c3ccccc3)CCOCC2)cc1)N1CCOCC1`?
D2 antagonist: 32*; D2 PAM-1: 7; D2 ag-1: -1; D2 ag-2: -1; D2 PAM-2: -2

Results for CC(C)(C)SCCNC(=O)CN(c1ccccc1)S(=O)(=O)c1ccc(F)cc1 ?
D2 antagonist: 32*; D2 PAM-1: -4; D2 ag-1: -3; D2 ag-2: 1; D2 PAM-2: -1

What do the screens show for `COc1ccc(C)cc1NC(=O)CCCN1C(=O)C(c2ccccc2)Oc2cccnc21` (stereo not given)?
D2 antagonist: 38*; D2 PAM-1: 5; D2 ag-1: -2; D2 ag-2: -1; D2 PAM-2: -36

What do the screens show for `CCOc1cccc2sc(N(Cc3cccnc3)C(=O)C3CCCCC3)nc12`?
D2 PAM-1: 0; D2 ag-2: -1
